This passage reports Potency results from PubChem BioAssay (Tox21).

Where “and” joins values, the source holds several entries; their conditions need not be identical. Equal entries are not always repeated. Records with an inconclusive call do not appear. Some structures have more than one record in an assay (separate samples or runs), and their calls can disagree. Calls of active or inactive are those of the source. Unless noted, the call rests on the fitted dose curve.

Assay [1] is described as follows: Nuclear factor erythroid 2-related factor 2/antioxidant responsive element (Nrf2/ARE) small molecule agonists: qHTS cell viability counter screen in human keratinocytes (AID 1919968; active means well fitted curve in the direction sought with a large enough effect in the repeat runs; an effect the other way counts as inactive or inconclusive; further: nearly all actives have a fitted effect of over 55% in size). In a few lines:
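KeratinoSens HaCaT cells, 1,500/well, preincubated 5 h, then exposed to compounds in DMSO for 23 h at 37 C/5% CO2. Viability read as CellTiter-Fluor fluorescence after 1 h, in the same wells as the ARE-luciferase read.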

Assay [2] can be described thus: Nuclear factor erythroid 2-related factor 2/antioxidant responsive element (Nrf2/ARE) small molecule agonists: luciferase reporter gene qHTS assay in human keratinocytes (AID 1919969). Further: nearly all actives have a fitted effect of over 35% in size. Further: potency means the concentration at half of the fitted maximal effect.
The target in assay [3] is Gonadotropin-releasing hormone receptor (Homo sapiens) (UniProt P30968). Put plainly: Human gonadotropin-releasing hormone receptor (GnRHR) small molecule agonists, calcium flux assay in GnRHR-HEK293 cells (AID 1920063). Further: nearly all actives have a fitted effect of over 35% in size. In a few lines: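 HEK293 cells stably expressing human GnRHR were dye-loaded for 1 h at 37 C. Compound was added in agonist mode and fluorescence (Ex/Em 480/540) recorded kinetically for 3 min. Fifteen concentrations, triplicates.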

The target in assay [4] is KiSS-1 receptor (Homo sapiens) (UniProt Q969F8). Put plainly: Human kisspeptin (KISS1R) small molecule agonists, calcium flux assay in KISS1R-HEK293 cells (AID 1920064; active means well fitted curve in the direction sought with a large enough effect in the repeat runs; an effect the other way counts as inactive or inconclusive). In a few lines: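 HEK293 cells stably expressing human KISS1R were loaded with calcium dye for 1 h at 37 C, then given compound; fluorescence (Ex/Em 480/540) was read kinetically for 3 min. Fifteen concentrations, triplicate.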

The nature of assay [5]: G protein-coupled receptor (GPCR) small molecule agonists, calcium flux assay: HEK293 wild type cell line counter screen (AID 1920065). In a few lines: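 Wild-type HEK293 cells plated 18 h, loaded with calcium dye 1 h at 37 C, then compounds added in agonist mode (ATP as positive control). Kinetic fluorescence Ex/Em 480/540 recorded 3 min at 1 sec intervals; 15 concentrations, triplicate.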

Assay [6] can be described thus: p53 small molecule agonists, cell-based qHTS assay with rat liver microsomes (AID 1963578). Put shortly: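 Each plate received p53RE-bla cells, then compound, then rat liver microsomes and NADPH (both 0.5 mg/mL final). Plates were held 16 h at 37 C, and beta-lactamase activity was detected with LiveBLAzer over 2 h.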
The nature of assay [7]: p53 small molecule agonists, cell-based qHTS assay with human liver microsomes: qHTS cell viability counter screen (AID 1963579). Further: nearly all actives have a fitted effect of over 45% in size. Put shortly: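 Tox21 library compounds, delivered from DMSO stocks, were tested on p53RE-bla cells together with 0.5 mg/mL human liver microsomes and 0.5 mg/mL NADPH (final) over 16 h at 37 C; CellTiter-Glo luminescence served as the cytotoxicity measure.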

The nature of assay [8]: p53 small molecule agonists, cell-based qHTS assay with rat liver microsomes: qHTS cell viability counter screen (AID 1963580). Further: nearly all actives have a fitted effect of over 45% in size. In a few lines:
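Intracellular ATP, by CellTiter-Glo luminescence, defines viability. HCT-116 p53RE-bla cells, 4,000 per well, were compound-treated in the presence of rat liver microsomes and NADPH for 16 h at 37 C.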

Assay [9] can be described thus: p53 small molecule agonists, cell-based qHTS assay: qHTS cell viability counter screen (AID 1963581). Further: nearly all actives have a fitted effect of over 45% in size. Put shortly:
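p53RE-bla HCT-116 cells, compounds added 5 h after plating and incubated 16 h at 37 C. Cytotoxicity measured in the same wells as intracellular ATP by CellTiter-Glo luminescence after 30 min at room temperature.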

The nature of assay [10]: p53 small molecule agonists, cell-based qHTS assay (AID 1963582; active means well fitted activation curve with a large enough effect in the signal ratio in the repeat runs, not every such curve was filed as active; the % refers to the signal ratio). In a few lines:
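p53RE-bla reporter cells, compounds added in DMSO after 5 h plating, incubated 16 h at 37 C. Beta-lactamase read via 2 h room-temperature LiveBLAzer B/G FRET substrate, fluorescence intensity.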

Assay [11] addresses 5-hydroxytryptamine receptor 2A (Homo sapiens) (UniProt P28223). Put plainly: 5-hydroxytryptamine receptor 2A (HTR2A) small molecule antagonists, cell-based qHTS assay (AID 1963586). Further: nearly all actives have a fitted effect of over 45% in size. In a few lines: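 Antagonist-mode intracellular calcium assay: DOI (4 nM) added after 5 min compound pre-incubation at room temperature to dye-loaded HTR2A-CHO cells. Fluorescence followed for 3 min, sampled every second.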

Assay [12] has the same target. The experiment in a line: 5-hydroxytryptamine receptor 2A (HTR2A) small molecule agonists, cell-based qHTS assay (AID 1963587). Further: nearly all actives have a fitted effect of over 30% in size. In a few lines: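 Kinetic calcium-flux fluorescence (2 min, 1 sec intervals) after compound addition in agonist mode. HTR2A-CHO cells were cultured 18 h, then dye-loaded 1 h at 37 C.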
For assay [13], the target named is Muscarinic acetylcholine receptor M1 (Homo sapiens) (UniProt P11229). The experiment in a line: Cholinergic receptor muscarinic 1 (CHRM1) small molecule antagonists, cell-based qHTS assay (AID 1963588). Further: nearly all actives have a fitted effect of over 40% in size. In a few lines:
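CHRM1-CHO calcium-flux assay, antagonist mode. Cells were seeded 18 h, dye-loaded 1 h at 37 C and given compound for 5 min at RT, then acetylcholine was added at 50nM. FDSS fluorescence was read 3 min; 15 concentrations, three runs.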

The target is the same in assay [14]. Put plainly: Cholinergic receptor muscarinic 1 (CHRM1) small molecule agonists, cell-based qHTS assay (AID 1963589). Further: nearly all actives have a fitted effect of over 35% in size. In a few lines: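 CHO cells stably expressing human CHRM1 were loaded with calcium dye for 1 h at 37 C, then compound was added in agonist mode. Intracellular calcium fluorescence was followed kinetically at 1 s intervals. Fifteen concentrations were tested in three independent runs.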

Assay [15] can be described thus: cAMP Responsive Elements (CRE) small molecule agonists, cell-based qHTS assay (AID 1963590). In a few lines: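 CRE-bla HEK 293T cells, 2,000/well in DMEM with 10% dialyzed FBS and 25 mM HEPES, pre-incubated 18 h at 37 C, then exposed to compound 3 h at 37 C. Beta-lactamase reporter read with LiveBLAzer B/G FRET substrate after 2 h at room temperature.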
For assay [16], the target named is Beta-2 adrenergic receptor (Homo sapiens) (UniProt P07550). Put plainly: Adrenergic beta2 receptor (ADRB2) small molecule antagonists, cell-based qHTS assay (AID 1963592). Further: series mostly up to about 92 µM; nearly all actives have a fitted effect of over 50% in size. Put shortly:
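Cells (CHO, stable ADRB2 overexpression) incubated 18-20hr at 37C; compounds added from DMSO; agonist mix (1nM isoproterenol, 100uM IBMX, 25uM Ro-20-1724) added; 0.5hr RT; d2-cAMP and anti-cAMP-cryptate added; 1hr RT; 665/615 nm read.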

Assay [17] has the same target. Put plainly: Adrenergic beta2 receptor (ADRB2) small molecule agonists, cell-based qHTS assay (AID 1963593).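 Further: CHO cells stably overexpressing human ADRB2.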 In a few lines:
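CHO cells stably over-expressing ADRB2 were plated overnight at 37C, then dosed with compounds plus a stimulation mix containing 100uM IBMX and 25uM Ro-20-1724 for 0.5hr at room temperature. cAMP was measured by HTRF competition, 1hr.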

Assay [18] addresses D(2) dopamine receptor (Homo sapiens) (UniProt P14416). The experiment in a line: Dopamine D2 receptor (DRD2) small molecule agonists, cell-based qHTS assay (AID 1963594). Further: nearly all actives have a fitted effect of over 35% in size. Put shortly: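 cAMP accumulation in DRD2-HEK293 cells measured by HTRF after 1 h detection; compounds added 10 min before NKH477 (200nM […]) forskolin-analogue stimulation, 30 min at room temperature, with Ro20-1724 present at 0.1 mM final.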

Assay [19] has the same target. Put plainly: Dopamine D2 receptor (DRD2) small molecule antagonists, cell-based qHTS assay (AID 1963595; active means well fitted inhibition curve with a large enough effect in the signal ratio in the repeat runs, with a control signal flat; the % refers to the signal ratio). Put shortly:
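HEK293 cells stably expressing DRD2 were preincubated with 0.1 mM Ro20-1724, then with compound for 10 min at room temperature. Cells were stimulated with 200 nM NKH477 plus 12 nM quinpirole for 30 min, and cAMP was read by HTRF.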

Assay [20] can be described thus: cAMP Responsive Elements (CRE) small molecule antagonists, cell-based qHTS assay (AID 1963591; active means well fitted inhibition curve with a large enough effect in the signal ratio in the repeat runs, not every such curve was filed as active; the % refers to the signal ratio). Put shortly:
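CRE-bla HEK293T cells plated 18 h, then given compound plus NKH477 at 0.25 uM final for 3 h at 37C. Beta-lactamase reporter read with LiveBLAzer B/G FRET substrate after 2 h at room temperature.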

Sequence of Beta-2 adrenergic receptor (Homo sapiens) (P07550 whole entry, looked up): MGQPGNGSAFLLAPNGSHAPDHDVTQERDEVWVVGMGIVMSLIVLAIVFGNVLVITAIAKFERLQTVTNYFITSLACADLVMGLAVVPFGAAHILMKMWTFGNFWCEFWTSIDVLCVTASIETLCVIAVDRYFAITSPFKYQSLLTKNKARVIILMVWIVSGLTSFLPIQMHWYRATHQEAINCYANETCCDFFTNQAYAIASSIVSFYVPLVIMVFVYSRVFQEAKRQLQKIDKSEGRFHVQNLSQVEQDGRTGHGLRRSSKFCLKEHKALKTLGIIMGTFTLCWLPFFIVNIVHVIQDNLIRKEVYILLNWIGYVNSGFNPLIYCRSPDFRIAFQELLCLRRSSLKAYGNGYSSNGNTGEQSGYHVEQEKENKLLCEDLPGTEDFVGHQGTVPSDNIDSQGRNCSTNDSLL
Sequence of 5-hydroxytryptamine receptor 2A (Homo sapiens) (P28223 whole entry, looked up): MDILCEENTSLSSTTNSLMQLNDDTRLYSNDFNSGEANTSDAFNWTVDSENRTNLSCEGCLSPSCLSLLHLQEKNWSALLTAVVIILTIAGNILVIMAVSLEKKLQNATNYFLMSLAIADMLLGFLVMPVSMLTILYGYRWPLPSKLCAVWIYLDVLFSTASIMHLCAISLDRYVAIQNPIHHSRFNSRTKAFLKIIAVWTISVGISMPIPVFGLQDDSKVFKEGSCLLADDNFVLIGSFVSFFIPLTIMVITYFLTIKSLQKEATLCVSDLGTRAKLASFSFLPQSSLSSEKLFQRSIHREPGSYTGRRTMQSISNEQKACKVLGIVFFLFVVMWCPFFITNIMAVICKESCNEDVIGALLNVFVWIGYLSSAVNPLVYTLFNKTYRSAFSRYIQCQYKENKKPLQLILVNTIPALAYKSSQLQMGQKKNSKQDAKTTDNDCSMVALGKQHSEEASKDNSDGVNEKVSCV
Sequence of D(2) dopamine receptor (Homo sapiens) (P14416 whole entry, looked up): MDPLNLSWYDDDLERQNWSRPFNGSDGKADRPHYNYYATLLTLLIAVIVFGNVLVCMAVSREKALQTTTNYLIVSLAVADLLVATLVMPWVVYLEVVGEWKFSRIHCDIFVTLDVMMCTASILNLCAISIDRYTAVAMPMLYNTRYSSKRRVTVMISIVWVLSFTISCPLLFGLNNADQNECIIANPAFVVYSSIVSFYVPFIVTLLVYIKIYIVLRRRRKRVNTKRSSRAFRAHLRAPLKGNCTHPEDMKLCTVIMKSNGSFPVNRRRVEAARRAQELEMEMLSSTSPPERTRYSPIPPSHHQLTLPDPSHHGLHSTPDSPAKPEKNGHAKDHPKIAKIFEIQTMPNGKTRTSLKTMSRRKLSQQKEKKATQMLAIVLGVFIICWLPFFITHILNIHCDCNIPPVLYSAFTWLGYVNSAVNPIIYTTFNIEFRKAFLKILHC
Sequence of Muscarinic acetylcholine receptor M1 (Homo sapiens) (P11229 whole entry, looked up): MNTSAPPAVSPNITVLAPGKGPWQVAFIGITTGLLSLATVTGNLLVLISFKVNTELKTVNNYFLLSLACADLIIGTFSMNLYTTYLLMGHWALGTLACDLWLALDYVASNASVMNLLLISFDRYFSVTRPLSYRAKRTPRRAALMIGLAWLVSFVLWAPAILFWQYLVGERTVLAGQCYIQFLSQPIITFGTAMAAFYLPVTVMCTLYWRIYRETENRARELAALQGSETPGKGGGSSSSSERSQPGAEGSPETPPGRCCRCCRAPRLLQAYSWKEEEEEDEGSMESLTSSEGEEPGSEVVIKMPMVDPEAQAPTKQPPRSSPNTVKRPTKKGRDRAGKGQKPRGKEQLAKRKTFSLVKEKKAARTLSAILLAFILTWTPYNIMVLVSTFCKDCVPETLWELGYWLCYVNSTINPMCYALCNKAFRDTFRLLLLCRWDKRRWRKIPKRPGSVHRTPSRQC
Sequence of Gonadotropin-releasing hormone receptor (Homo sapiens) (P30968 whole entry, looked up): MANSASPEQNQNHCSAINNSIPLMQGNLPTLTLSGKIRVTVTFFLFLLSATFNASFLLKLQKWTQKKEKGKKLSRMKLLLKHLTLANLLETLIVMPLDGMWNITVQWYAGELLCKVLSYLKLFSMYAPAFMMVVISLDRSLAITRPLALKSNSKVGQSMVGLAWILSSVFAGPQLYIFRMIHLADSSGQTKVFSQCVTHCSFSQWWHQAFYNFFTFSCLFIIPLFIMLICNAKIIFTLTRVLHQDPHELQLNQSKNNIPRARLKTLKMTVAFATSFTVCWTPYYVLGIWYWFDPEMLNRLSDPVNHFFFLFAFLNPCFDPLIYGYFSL
Sequence of KiSS-1 receptor (Homo sapiens) (Q969F8 whole entry, looked up): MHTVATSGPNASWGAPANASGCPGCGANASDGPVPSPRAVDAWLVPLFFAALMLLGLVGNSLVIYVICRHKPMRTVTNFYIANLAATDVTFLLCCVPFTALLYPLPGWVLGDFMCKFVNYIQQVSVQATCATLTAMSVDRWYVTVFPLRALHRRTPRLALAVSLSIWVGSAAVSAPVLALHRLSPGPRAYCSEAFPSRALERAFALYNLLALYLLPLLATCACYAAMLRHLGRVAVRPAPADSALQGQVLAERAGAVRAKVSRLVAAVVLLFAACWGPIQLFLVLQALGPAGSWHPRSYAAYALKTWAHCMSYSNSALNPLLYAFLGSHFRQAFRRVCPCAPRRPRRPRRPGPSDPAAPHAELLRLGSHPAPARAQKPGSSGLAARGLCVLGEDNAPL

`C=CC(=O)NC(C)(C)CC(C)=O`: the Potency entry in [1], in assay [2], in [3], in assay [4], in assay [5] and in assay [6] was “inactive” in each case. Further, the Potency entry in assay [7], in [8], in [9], in [10], in [11] and in assay [12] was “inactive” in each case. For the same compound, the Potency result in assay [13], in assay [14], in [15], in [16], in assay [17] and in [18] was “inactive” throughout. Besides, in assay [19], the Potency entry was “inactive”.
Regarding `CC(C)Nc1nc(Cl)nc(NC(C)C)n1`, the Potency entry in assay [1], in [2], in assay [3], in [4], in assay [5] and in assay [6] was “inactive” in each case. The Potency result in assay [7], in assay [8], in assay [11], in assay [12], in [13] and in [14] was “inactive” each time. For the same compound, the Potency result in assay [15], in [20], in [16], in assay [17], in assay [18] and in [19] was “inactive” in each case.
On to `CCNc1nc(NCC)nc(SC)n1`, for which the Potency entry in [1], in assay [2], in assay [3], in [4], in assay [5] and in assay [6] was “inactive” each time. In addition, the Potency result in assay [7], in assay [9], in assay [10], in assay [11], in [12] and in [13] was “inactive” throughout. For the same compound, the Potency entry in [14], in [15], in [20], in assay [16], in assay [17] and in assay [18] was “inactive” in each case. In assay [19], the Potency result is “inactive”.
Consider `CN1CC[C@]23c4c5ccc(O)c4O[C@H]2[C@@H](O)CC[C@H]3[C@H]1C5`, for which the Potency entry in assay [1], in assay [2], in assay [3], in assay [4], in assay [5] and in [6] was “inactive” throughout. Also, the Potency entry in [7], in assay [8], in assay [9], in [10], in [11] and in assay [12] was “inactive” each time. For the same compound, the Potency result in [13], in assay [14], in assay [15], in [20], in assay [16] and in assay [18] was “inactive” in each case. Moreover, the Potency result in [19] is “inactive”.
Turning to `CCOP(=S)(OCC)Oc1ccc2c(C)c(Cl)c(=O)oc2c1`, the Potency result in assay [1], in [3], in assay [4], in assay [5], in assay [6] and in assay [7] was “inactive” each time. Besides, the Potency result in assay [8], in assay [10], in assay [12], in assay [13], in assay [14] and in assay [16] was “inactive” each time. Besides, the Potency result in assay [18] and in [19] was “inactive” in each case. The Potency result in [2] is “inactive and 10.6 µM (active)”.
Take `ClCCOCCCl`: the Potency entry in assay [1], in assay [2], in assay [3], in assay [4], in [5] and in [6] was “inactive” in each case. In addition, the Potency result in assay [7], in [8], in assay [9], in assay [10], in assay [11] and in assay [12] was “inactive” in each case. The Potency entry in [13], in [14], in [15], in assay [20], in assay [16] and in [17] was “inactive” in each case. The Potency entry in assay [18] and in [19] was “inactive” each time.
As for `CCOP(=S)(OCC)Oc1cnc2ccccc2n1`, the Potency result in assay [1], in assay [2], in assay [3], in [4], in [5] and in assay [6] was “inactive” each time. Further, the Potency result in assay [7], in [8], in assay [9], in [10], in assay [11] and in [12] was “inactive” throughout. For the same compound, the Potency result in [14], in assay [15], in assay [20], in assay [16], in [17] and in assay [18] was “inactive” each time. Also, the Potency result in assay [19] was “inactive”.
